G9a inh: blocks human histone lysine methyltransferase G9a; G9a H3K9 monomethylation, AlphaScreen, 2 h; 350,000 compounds, 8.8% hits; AID 504332; Q96KQ7; Potency, µM (highest dose often 102 µM), for inactives: at the top dose activity, negative = inhibition, hits mostly inhibitors; also: % is scaled to controls: 0 for no effect and ±100 for the full control effect; nearly all actives have a fitted effect of over 75% in size
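G9a (20 nM) was preincubated 15 min with compound, then reacted 2 h at room temperature with 500 nM biotin-H3K9 peptide and 20 µM SAM. Monomethyl-H3K9 detected by AlphaScreen using anti-H3K9me1 antibody.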
BAZ2B block: blocks human BAZ2B | AlphaScreen BAZ2B-H3K14Ac peptide displacement | AID 504333 | 360,000 compounds, 4.4% hits | Q9UIF8 | Potency, µM (highest dose often 114 µM), for the others: top-dose activity change, negative = inhibition, hits mostly inhibitors; also: % is scaled to controls: 0 for no effect and ±100 for the full control effect; nearly all actives have a fitted effect of over 60% in size
Target sequence (Q9UIF8 whole entry, looked up): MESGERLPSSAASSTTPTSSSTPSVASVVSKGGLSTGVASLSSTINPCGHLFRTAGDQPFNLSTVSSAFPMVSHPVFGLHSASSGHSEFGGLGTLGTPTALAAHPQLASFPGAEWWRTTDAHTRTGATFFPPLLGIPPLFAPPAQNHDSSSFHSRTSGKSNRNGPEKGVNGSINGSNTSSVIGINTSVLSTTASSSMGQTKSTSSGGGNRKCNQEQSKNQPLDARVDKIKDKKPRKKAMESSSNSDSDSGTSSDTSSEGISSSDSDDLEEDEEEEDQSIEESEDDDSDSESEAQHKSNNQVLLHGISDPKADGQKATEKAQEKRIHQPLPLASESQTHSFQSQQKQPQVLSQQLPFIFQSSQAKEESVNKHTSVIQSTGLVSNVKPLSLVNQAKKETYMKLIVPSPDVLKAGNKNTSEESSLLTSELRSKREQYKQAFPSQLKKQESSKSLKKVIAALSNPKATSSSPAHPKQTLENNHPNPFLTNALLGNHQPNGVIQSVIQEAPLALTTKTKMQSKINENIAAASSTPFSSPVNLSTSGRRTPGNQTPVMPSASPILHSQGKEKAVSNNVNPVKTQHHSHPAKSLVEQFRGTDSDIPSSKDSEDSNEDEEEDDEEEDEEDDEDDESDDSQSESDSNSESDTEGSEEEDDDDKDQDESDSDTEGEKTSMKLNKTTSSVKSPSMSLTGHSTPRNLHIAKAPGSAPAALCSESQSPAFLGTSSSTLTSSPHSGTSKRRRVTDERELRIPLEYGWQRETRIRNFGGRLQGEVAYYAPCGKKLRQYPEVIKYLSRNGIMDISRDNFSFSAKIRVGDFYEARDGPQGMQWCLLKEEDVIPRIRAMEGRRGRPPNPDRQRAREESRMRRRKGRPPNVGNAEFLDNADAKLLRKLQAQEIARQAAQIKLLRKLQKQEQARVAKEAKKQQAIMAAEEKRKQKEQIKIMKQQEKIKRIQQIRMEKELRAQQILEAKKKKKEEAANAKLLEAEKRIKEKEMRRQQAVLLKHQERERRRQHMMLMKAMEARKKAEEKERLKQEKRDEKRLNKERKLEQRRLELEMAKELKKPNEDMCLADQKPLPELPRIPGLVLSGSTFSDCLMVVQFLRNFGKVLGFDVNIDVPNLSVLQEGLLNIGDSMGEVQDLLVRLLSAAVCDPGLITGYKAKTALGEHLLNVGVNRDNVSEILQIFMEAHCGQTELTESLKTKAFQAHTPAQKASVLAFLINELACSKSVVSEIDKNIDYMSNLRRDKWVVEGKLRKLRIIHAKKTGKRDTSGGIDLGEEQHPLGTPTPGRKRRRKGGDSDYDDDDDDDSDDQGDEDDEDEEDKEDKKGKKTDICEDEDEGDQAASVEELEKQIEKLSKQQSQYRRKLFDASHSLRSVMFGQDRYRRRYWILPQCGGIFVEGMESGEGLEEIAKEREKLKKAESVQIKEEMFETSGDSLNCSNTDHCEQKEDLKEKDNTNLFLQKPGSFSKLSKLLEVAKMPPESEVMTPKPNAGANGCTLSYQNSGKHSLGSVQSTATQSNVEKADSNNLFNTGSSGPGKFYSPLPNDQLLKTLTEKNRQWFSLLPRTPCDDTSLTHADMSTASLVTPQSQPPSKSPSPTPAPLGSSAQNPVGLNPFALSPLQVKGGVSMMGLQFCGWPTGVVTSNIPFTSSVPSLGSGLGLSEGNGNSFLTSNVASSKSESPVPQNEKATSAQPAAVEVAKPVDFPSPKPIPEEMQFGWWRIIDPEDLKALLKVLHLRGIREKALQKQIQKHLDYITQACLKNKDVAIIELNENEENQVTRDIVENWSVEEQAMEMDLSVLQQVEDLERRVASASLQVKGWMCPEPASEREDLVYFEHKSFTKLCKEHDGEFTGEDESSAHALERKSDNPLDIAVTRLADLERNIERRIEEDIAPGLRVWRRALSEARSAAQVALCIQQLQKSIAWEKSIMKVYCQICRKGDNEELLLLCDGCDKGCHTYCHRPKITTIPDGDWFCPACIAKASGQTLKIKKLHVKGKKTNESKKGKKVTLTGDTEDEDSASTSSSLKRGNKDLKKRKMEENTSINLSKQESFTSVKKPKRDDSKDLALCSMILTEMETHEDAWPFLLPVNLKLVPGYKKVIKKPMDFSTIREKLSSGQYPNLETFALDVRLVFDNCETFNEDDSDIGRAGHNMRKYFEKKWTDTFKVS
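In this displacement format the biotinylated H3(5-23) peptide acetylated at Lys14 serves as ligand at 50 nM, with BAZ2B at 50 nM in PBS pH 7.4 containing 0.01% Tween-20. Donor and acceptor beads are 10 ug/mL final.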
HP1b binding inh: HP1-beta chromodomain-methylated histone interaction inhibition; P83916; AlphaScreen HP1-beta / biotin-H3K9me3 peptide binding; Potency, µM (titrated, usually from 114 µM), inactives show at the top dose activity change, negative = inhibition, most hits filed as inhibitors; 390,000 compounds, 0.56% hits; AID 540317; also: nearly all actives have a fitted effect of over 70% in size
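HP1-beta protein (50 nM final) preincubated 30 min at room temperature with biotinylated H3(1-18)K9me3 peptide (50 nM) in PBS pH 7.4, 0.01% Tween-20, then compound added for 30 min. AlphaScreen streptavidin donor/nickel chelate acceptor beads (10 ug/mL final), 30 min dark, luminescence read.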
Sfp inh: inhibitors of Bacillus subtilis Sfp phosphopantetheinyl transferase; Q9F4F7; Biochemical Sfp PPTase activity, qHTS; Potency, µM, inactives show largest response in the series, negative = inhibition, most hits filed as inhibitors; 310,000 compounds, 3.5% hits; AID 1490;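 also: the enzyme is Sfp with the accession as filed and its product quenches rhodamine fluorescence; 0% = enzyme reaction without inhibitor and -100% = no enzyme wells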
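Sfp 15 nM + cpd, 15 min RT; start w/ rhodamine-CoA 5 uM, BHQ-2-YbbR 12.5 uM (final); 50 mM Hepes pH 7.6, 10 mM MgCl2, 0.01% NP-40, 0.01% BSA; read 525/598 nm at 0 and 30 min.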
JMJD2A Tudor: JMJD2A Tudor domain (human) inhibition. AlphaScreen JMJD2A-Tudor / H3K4me3 peptide binding. AID 504339. 390,000 compounds, 4.4% hits. Potency, µM (highest dose often 114 µM), for the others: at the top dose activity change, negative = inhibition, usual class: inhibitors. O75164; also: % is scaled to controls: 0 for no effect and ±100 for the full control effect; nearly all actives have a fitted effect of over 50% in size
Active calls of the source: *; ? = inconclusive; . = not tested or not shown; [ ] = another dose, or the depositor's remark. A selection: hits, their analogues and other compounds. The true share with any hit is near 12%. Calls follow the shape of the dose curve; as a rule, active = well fitted curve in the direction sought with a large enough effect; inconclusive = small, poorly fitted or top-dose-only effect, or another doubt; inactive = no such curve, though single readings can be large; an effect the other way counts as inactive or inconclusive. Potency is read from the fitted curve at half-maximal effect.

SMILES	G9a inh	BAZ2B block	HP1b binding inh	Sfp inh	JMJD2A Tudor
CCN(c1ccccc1)S(=O)(=O)c1ccc(C(=O)Nc2nnc(-c3ccco3)o2)cc1	50.1µM*	.	33.8%	27.5%	-20.9%
COc1ccc(S(=O)(=O)Nc2nnc(C(C)(C)C)s2)cc1	1.78µM*	.	-23.9%	17.8µM*	-22.4%
C=CCn1c(-c2ccccc2[N+](=O)[O-])n[nH]c1=S	15.8µM*	?	38.1%	-13.3%	-6.9%
O=C(O)c1ccc(Cn2nnc3sc4c(c3c2=O)CCCC4)cc1	50.1µM*	79.4µM*	5.5%	-18.2%	-15.8%
O=C(O)c1cccc(Nc2ccc([N+](=O)[O-])c3nonc23)c1	70.8µM*	?	?	2.4%	-12.0%
Nc1nc(-c2ccc3c(c2)CCCC3)c(CC(=O)O)s1	50.1µM*	-5.2%	22.3%	-15.0%	-20.4%
O=C1/C(=C/c2ccccc2)SC(=S)N1N1C(=O)C2CC2C1=O (centres undefined)	25.1µM*	-26.2%	-15.5%	-16.2%	-25.1%
CCN(C(=O)CSc1nnc(C)n1-c1cccc(C)c1)C1CCS(=O)(=O)C1 (centres undefined)	12.0%[2.33 µM]	-3.7%	29.8%	.	4.4%
O=C(c1ccco1)N1CCN(S(=O)(=O)c2ccc(Br)s2)CC1	12.6µM*	-11.7%	3.8%	?	-16.3%
CC(C)=CCN1CCN(Cc2ccc(N3CCNC3=O)cc2)CC1CCO (centres undefined)	1.3%[12.7 µM]	-3.7%	44.5%	-7.8%	-3.5%
CC(=O)c1ccc2c3c(cccc13)CC2	21.6%[59 µM]	14.4%	97.3%	5.8%	23.8%
CC1=C(C#N)c2nc(N)c(C#N)c(C)c2/C1=C\c1ccc(C)cc1	-3.1%[0.501 µM]	?	.	35.5µM*	.
CN1CCN(C(=O)c2cc([N+](=O)[O-])ccc2Cl)CC1	50.1µM*	-0.9%	38.4%	6.6%	-16.0%
O=C(Nc1cccc(-c2cn3c(n2)SCC3)c1)c1ccc(Br)o1	7.94µM*	56.2µM*	25.3%	13.5%	-12.0%
COc1ccc(-c2nnc3sc(CCN4C(=O)c5ccccc5C4=O)nn23)cc1	44.7µM*	8.6%	-8.0%	-11.5%	-17.7%
CNC(=O)CSc1nnc(-c2cccc(S(=O)(=O)N3CCOCC3)c2)n1-c1ccc(F)cc1	?	-3.6%	13.0%	15.8%	-6.1%
Cc1ccc(SCC(=O)NC(=O)NC2CCCC2)c(C)c1	-26.7%	29.1%	41.1%	.	12.1%
COC(=O)C1=C(C)N(C2CCCCC2)C(=O)/C1=C\c1cccs1	3.16µM*	3.16µM*	-32.9%	11.9%	?
Cc1cc(=O)oc2cc(NC(=O)c3cc([N+](=O)[O-])ccc3N3CCOCC3)ccc12	39.8µM*	-10.7%	9.5%	-2.0%	-23.1%
CCOc1ccc(CCNC(=O)c2cccc3c2C(=O)N(CCOC)C3)cc1OCC	52.8%	-10.9%	15.3%	8.0%	-9.2%
CN(C)c1ccc(NC(=O)/C=C/c2c(Cl)cccc2Cl)cc1	1.78µM*	?	?	16.8%	-33.6%
Nc1ccc(-n2cc(-c3ccccc3)[nH]c2=S)cc1	7.94µM*	-34.4%	-4.3%	35.5µM*	?
CC(=O)Nc1sc(N/N=C\c2ccc(O)cc2)nc1-c1cccs1	31.6µM*	?	?	?	39.8µM*
Cc1ccccc1N1CC(c2nnc(NC(=O)c3ccco3)s2)CC1=O (centres undefined)	8.91µM*	?	-5.6%	.	-11.6%
CCOC(=O)N1CCN(CC(O)COc2ccccc2C(C)C)CC1 (centres undefined)	11.1%[0.501 µM]	-12.5%	18.1%	-10.0%	-7.9%
O=C(NNC(=S)NCc1ccccc1)c1cccnc1	28.6%	9.7%	43.1%	12.0%	-24.4%
CC(=O)Nc1cccc(NC(=O)CSc2nnc(Cc3cccn3C)n2-c2ccc(F)cc2)c1	?	?	-13.9%	-23.2%	?
CCn1c(CN2CCCCC2)nc2cc(NC(=O)c3ccccc3[N+](=O)[O-])ccc21	-4.3%[59 µM]	-25.3%	41.5%	.	-12.3%

Source: PubChem
